High-throughput results from PubChem BioAssay.
A selection: hits, their analogues and other compounds. The true share with any hit is near 3.7%.
Nrf2 block: Nrf2 qHTS screen for inhibitors; A549 ARE-Fluc reporter, luciferase luminescence, 18-24 h; actives 2.1% (n = 360,000); Potency, µM (top dose mostly 46 µM), without a hit: top-dose activity change, negative = inhibition, hits mostly inhibitors; AID 504444, 2011; also: potency is read from the fitted curve at half-maximal effect; % is scaled to controls: 0 for no effect and ±100 for the full control effect; nearly all actives have a fitted effect of over 60% in size
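Reporter: ARE-Fluc in A549. Exposure: 18-24 h, 37 °C, 5% CO2, 5% FBS OPTI-MEM. Readouts: fluorescent cytotoxicity (CellTiter-Fluor), then luminescent Nrf2 signal after BugLite.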
IL2 activator: qHTS of IL-2 Activators; IL-2 activation reporter assay, cell-based qHTS; stimulated with anti-CD3/CD4/CD28 beads; in transgenic mouse T cells; activation, % (series mostly up to about 46 µM); actives 0.065% (n = 360,000); in the data active = activation above about 50%; inconclusive = mostly about 30% to 49%; also: 0% is about no effect
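Quantitative HTS in unstimulated transgenic mouse T cells, with memory T cells as non-tolerant control and PMA/ionomycin as tolerance-bypass control. Compound pretreatment lasted 60 minutes before 18 h bead stimulation; EGFP/DsRed fluorescence read.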
A549 tox: Nrf2 qHTS screen for inhibitors: counterscreen for cytotoxicity; A549 ARE-Fluc cells, CellTiter-Fluor viability, 18-24 h; Potency, µM (top dose mostly 46 µM), without a hit: top-dose activity change, negative = cytotoxicity, hits mostly inhibitors; actives 0.16% (n = 390,000); AID 504648, 2011; also: potency is read from the fitted curve at half-maximal effect; % is scaled to controls: 0 for no effect and ±100 for the full control effect
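A549 ARE_Fluc cells in 5% FBS OPTI-MEM were exposed to compounds in concentration-response for 18-24 h at 37 deg C. Viability was read by CellTiter-Fluor fluorescence (Ex 405/Em 525) after 30 min, before the luciferase read.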
ClpP mod: qHTS Assay for Activators of ClpP; ATP-dependent Clp protease proteolytic subunit (Bacillus subtilis (strain 168)), P80244; purified B. subtilis ClpP, FRET peptide cleavage, 20 min; Potency, µM (titrated, usually from 57.5 µM), inactives show at the top dose activity change, negative = active; actives 1.9% (n = 340,000); AID 651965, 2013; active = well fitted falling curve with a large enough effect; inconclusive = small, poorly fitted or top-dose-only effect; inactive = no such curve, though single readings can be large or run the other way; also: potency is read from the fitted curve at half-maximal effect; the source files actives as falling curves though it sought activators and does not explain the sign; nearly all actives have a fitted effect of over 65% in size
Target sequence (P80244 whole entry, looked up): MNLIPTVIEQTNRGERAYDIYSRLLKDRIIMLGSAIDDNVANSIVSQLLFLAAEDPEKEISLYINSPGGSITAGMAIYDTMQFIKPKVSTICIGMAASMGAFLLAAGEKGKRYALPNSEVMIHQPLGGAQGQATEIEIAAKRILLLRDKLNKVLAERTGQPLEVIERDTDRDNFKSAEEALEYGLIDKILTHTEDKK
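Purified B. subtilis ClpP, 10 microg/mL final in Tris/HCl pH8 with KCl, BSA, glycerol and Tween-20, cleaved an Abz/nitrotyrosine-quenched decapeptide. Fluorescence (ex 320, em 430) was read at 0 and 20 min at room temperature. Delta was normalized to 5.8 microM ADEP and DMSO/no-enzyme controls.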
miR-21 act: qHTS Assay for Modulators of miRNAs and/orActivators of miR-21 | HeLa miR-21 FLuc reporter, luciferase, 48 h | Potency, µM (highest dose often 38.3 µM), for the others: top-dose activity change, positive = activation, usual class: activators | 340,000 tested, under 10 active | AID 2288, 2010;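 also: % of control where 0% means no effect; miR-21 action dims this reporter so a rising signal means less miR-21 action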
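Compounds were titrated across several concentrations (up to approximately 40 uM) and incubated 48 hours with HeLa miR-21-FLuc reporter cells (miR-21 target sequence downstream of FLuc, endogenous miR-21). Readout was firefly luciferase luminescence after lytic detection reagent.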
Nrf2 activator: qHTS of Nrf2 Activators. actives 0.31% (n = 410,000). AID 624171, 2012. Potency, µM (top dose mostly 46.1 µM), for the others: at the highest dose activation, usual class: activators. AREc32 ARE-luciferase reporter (MCF7-derived line), luminescence, 24 h; also: potency is read from the fitted curve at half-maximal effect; % of control where 0% means no effect; nearly all actives have a fitted effect of over 65% in size
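AREc32_Fluc, 1000 cells/well, OPTI-MEM + 5% FBS, o/n 37 deg C 5% CO2; 23 nL cpd by pin tool, 24 hr; Steady-Glo 30 min RT, luminescence.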
* hit, by the source's call; ? = inconclusive; / = no result given; [ ] = remark or other dose. Unless noted, calls follow the shape of the dose curve; as a rule, active = well fitted curve in the direction sought with a large enough effect; inconclusive = small, poorly fitted or top-dose-only effect, or another doubt; inactive = no such curve, though single readings can be large; an effect the other way counts as inactive or inconclusive.

SMILES | Nrf2 block | IL2 activator | A549 tox | ClpP mod | miR-21 act | Nrf2 activator
CC(C)Cn1c(N)c(C(=O)NCC2CCCO2)c2nc3ccccc3nc21 (stereo unspecified) | ? | -2 | ? | 28µM* | 23% | 4%
Cc1cccc(NC(=O)c2ccc(Cn3nc(N4CCN(c5ccccc5)CC4)ccc3=O)o2)c1C | 21µM* | / | ? | 0% | 20% | 0%
CCc1cccc(C)c1NC(=O)Cn1ccn(-c2cccc(OC)c2)c(=O)c1=O | -5% | / | 6% | 1% | 1% | 0%
O=C1Nc2ccccc2Nc2ccc([N+](=O)[O-])cc21 | 10µM* | 1 | -14% | / | 2% | 3%
COc1cccc2cc(-c3nc(-c4ccccc4F)no3)c(=O)oc12 | ? | / | 6% | 1% | -65% | 4%
Cc1occc1-c1nnc(SCC(=O)c2cc3ccccc3oc2=O)o1 | -3% | 2 | -4% | 28µM* | -9% | 25%
O=[N+]([O-])c1ccc(/C=N/N=C/c2ccc([N+](=O)[O-])o2)o1 | ? | -8 | 21µM* | -2% | ? | 4µM*
CCOc1ccc2[nH]c(=O)c(CN(Cc3ccco3)C(=O)c3ccc(Br)cc3)cc2c1 | -7% | -2 | -7% | ? | 0% | 0%
CCOC(=O)C1=C(C)NC(C)=C(C(=O)OCC)C1c1ccc(Br)o1 | ? | -1 | -16% | 3.5µM* | 0% | 4%
Cc1cc(NCCCn2ccnc2)n2ncc(-c3ccc(Cl)cc3)c2n1 | ? | -2 | 1%[1.84 µM] | 20µM* | -3% | 8%
C/C(=N/NC(=O)COc1ccc(C(C)(C)C)cc1)c1ccc(N2CCOCC2)cc1 | -13% | 0 | 0% | 1% | / | 0%
O=C(OCC#CCSc1nnc(-c2cccc3ccccc23)o1)c1ccc(C(F)(F)F)cc1 | 1% | / | -6% | / | / | /
CCc1ccc(C2=CC(c3cccc(C)c3)n3c(nc4ccccc43)N2)cc1 (stereo unspecified) | / | / | -18% | -2% | 17% | 0%
Cc1cc(=O)n(CC(=O)Nc2ccc(Cl)c(Cl)c2)c(-n2nc(C)cc2C)n1 | / | / | 8% | 0% | -7% | 0%
COc1cccc(C(=O)NCC(c2ccc(N(C)C)cc2)N2CCCC2)c1OC (stereo unspecified) | / | / | -4% | -1% | -6% | 5%
CCn1c(CN2CCOCC2)nc2cc(NC(=O)c3ccccc3[N+](=O)[O-])ccc21 | 6% | / | 0% | -7% | -3% | -1%
CCCN1C=CC(=C2C(=O)c3ccccc3C2=O)C=C1 | 3.3µM* | -2 | -25% | 0% | ? | -3%
CCOc1ccc(-c2nc(C#N)c(N3CCN(C)CC3)o2)cc1 | ? | -2 | -20% | ? | -13% | 2%
COC(=O)[C@@H]1Cc2c([nH]c3ccccc23)C(C)(C)N1C(=O)CCl | -14% | -1 | -7% | / | ? | 10µM*
CC1CCCCC1NC(=O)CN1CCN(S(=O)(=O)c2ccc(Br)s2)CC1 (stereo unspecified) | ? | -1 | 1% | 14µM* | / | 2%
CN(C)C(=O)c1ccc(NC(=O)c2cccc(S(=O)(=O)N3CCCCCC3)c2)cc1 | ? | 5 | -2% | 4% | / | 0%
O=C(Nc1ccc(N2CCN(Cc3ccccc3F)CC2)cc1)c1ccc([N+](=O)[O-])o1 | 23µM* | 0 | 16µM* | -1% | 3% | ?
Fc1ccc(Nc2nc(SCc3cccc(Cl)c3)nc3ccccc23)cc1 | / | / | -19% | ? | 6% | -2%
Cc1ccc(S(=O)(=O)c2nnn3c2nc(NCc2ccc(F)cc2)c2sccc23)cc1C | -29% | / | -2% | 28µM* | -11% | 1%
Cc1ccc(CC(=O)NO)cc1 | / | / | / | 0% | / | /
Cc1cccc(NS(=O)(=O)c2cccs2)n1 | 5% | 0 | 2% | 20µM* | -1% | 0%
